Assay outcomes as filed in PubChem BioAssay.
The list is not random: actives were taken first. Their share in the collection is about 3.2%.
MEKK2mut PB1 HTS = MEK5 binding signal on mutant MEKK2 PB1, primary screen, biochemical, multiplex bead flow cytometry, Alexa488-MEK5; Alexa488-MEK5 binding to MEKK2 mutant; percent response, % at 10 µM; 290,000 tested, 0.35% active; in the data active = percent response above about 24%, passing the limit was not always enough
MEKK3 PB1 HTS = modulators of MEKK3-MEK5 PB1 binding, primary screen, biochemical, wildtype MEKK3, multiplex bead flow cytometry, Alexa488-MEK5; Mitogen-activated protein kinase kinase kinase 3 (Homo sapiens), Q99759; bead-based flow cytometry, Alexa488-MEK5 binding to MEKK3; actives lie on both sides; 0 = blocked by unlabeled MEK5, 100 = vehicle; binding response (% of control), % at 10 µM; 290,000 tested, 1.4% active;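 active = binding response more than 3 SD above or below the average of its plate-row segment, actives on both sides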;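 also: Alexa488 bead fluorescence after subtracting the streptavidin-only scavenger bead signal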
Target sequence (Q99759 whole entry, looked up): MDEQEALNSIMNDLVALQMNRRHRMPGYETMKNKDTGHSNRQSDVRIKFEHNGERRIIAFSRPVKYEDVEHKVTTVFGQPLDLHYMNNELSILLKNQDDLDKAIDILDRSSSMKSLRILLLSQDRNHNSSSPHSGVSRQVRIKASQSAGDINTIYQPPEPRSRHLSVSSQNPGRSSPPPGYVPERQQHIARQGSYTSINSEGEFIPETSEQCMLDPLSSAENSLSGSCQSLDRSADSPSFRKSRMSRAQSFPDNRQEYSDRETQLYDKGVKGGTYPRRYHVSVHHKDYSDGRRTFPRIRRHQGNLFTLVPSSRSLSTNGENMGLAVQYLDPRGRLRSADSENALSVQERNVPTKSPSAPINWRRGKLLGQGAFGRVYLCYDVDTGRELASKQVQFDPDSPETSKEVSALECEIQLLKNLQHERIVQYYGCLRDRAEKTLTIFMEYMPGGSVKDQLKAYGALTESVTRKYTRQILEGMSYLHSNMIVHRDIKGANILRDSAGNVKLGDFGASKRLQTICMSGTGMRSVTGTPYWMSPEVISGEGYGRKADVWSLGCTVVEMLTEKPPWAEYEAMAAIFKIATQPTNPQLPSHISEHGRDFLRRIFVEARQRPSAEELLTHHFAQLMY
MEKK2wt PB1 HTS = modulators of MEK5 binding to wildtype MEKK2, primary screen, biochemical, multiplex bead flow cytometry, Alexa488-MEK5; Mitogen-activated protein kinase kinase kinase 2 (Homo sapiens), Q9Y2U5; Alexa488-MEK5 binding to MEKK2 WT; actives lie on both sides; binding response (% of control), % at 10 µM; 290,000 tested, 1.1% active; in the data active = binding response below about 67% or above about 130%
NRP1-CendR mod = modulators of CendR peptide binding to NRP-1, primary screen, biochemical, fluorescence polarization, uHTS; Neuropilin-1 (Homo sapiens), O14786; FAM-RPARPAR peptide binding to NRP-1; inhibition, % at 25 µM; 360,000 tested, 0.85% active; AID 602438, 2012;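 active = inhibition or corrected inhibition above about 18%, plus a signal ratio from 0.5 to 1.5, limit read from the data, passing the limit was not always enough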
SKN-1 inh = suppressors of acrylamide-induced Pgst-4::GFP reporter in worms, primary screen, SKN-1 inhibitor project, whole organism, uHTS, GFP/RFP fluorescence ratio, strain VP596 | C. elegans VP596 Pgst-4::GFP/RFP ratio, 24 h | 360,000 tested, 0.49% active | inhibition, % at 21.8 µM | AID 624304, 2012;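 active = interference check ratio from 0.5 to 1.5 plus GFP to RFP signal ratio inhibition reaching or exceeding a fixed threshold, cut at about 30% in these data, passing the limit was not always enough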
MEKK2wt confirm = modulators of MEK5 binding to wildtype MEKK2, confirmation, biochemical, single concentration, multiplex bead flow cytometry | AID 1892, 2009 | shares compounds with MEKK3 PB1 HTS | Alexa488-MEK5 binding to MEKK2 WT; actives lie on both sides | binding response (% of control), % at 10 µM | 5,900 tested, 2.4% active; in the data active = binding response below about 16% or above about 210%; inactive = in between
MEKK2mut-MEK5 = mutant MEKK2 PB1-MEK5 binding signal retest – biochemical, single concentration, multiplex bead flow cytometry, confirmation; percent response, % at 10 µM; AID 1893, 2009; Alexa488-MEK5 binding to MEKK2 mutant; 5,900 tested, 2% active; shares compounds with MEKK3 PB1 HTS; in the data active = percent response mostly above about 71%, no sharp cut-off; inactive = mostly below about 38%;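 also: higher means compound restores mutant binding toward wildtype level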
MEKK3-MEK5 inh = MEKK3 wild-type PB1 binding to MEK5, inhibitors, confirmation, biochemical, bead multiplex flow cytometry, single concentration, wildtype. shares compounds with MEKK3 PB1 HTS. Alexa488-MEK5 binding to MEKK3; stronger effect = lower value. binding response (% of control), % at 10 µM. 5,900 tested, 1.8% active. AID 1894, 2009;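 active = binding response below 72% of control, or above a set upper limit, though filed actives all read lower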;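 also: 100% = DMSO only wells and 0% = binding blocked by excess unlabeled MEK5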
An asterisk follows results filed as active; x = no result given; + = active, no number; [ ] = dose if it differs, or a comment.

SMILES	MEKK2mut PB1 HTS	MEKK3 PB1 HTS	MEKK2wt PB1 HTS	NRP1-CendR mod	SKN-1 inh	MEKK2wt confirm	MEKK2mut-MEK5	MEKK3-MEK5 inh
CC1C(c2ccccc2)N(C)CCC12NC(=O)NC2=O (stereo not drawn)	-45	4.0*[inhibitor]	6.0*[inhibitor]	11	-4	101	-1	105
Cc1nc(N2CCC(C)CC2)c2c(C)c(C(=O)Nc3cccc(C(F)(F)F)c3)sc2n1	-4	99	107	1	-1	x	x	x
NCCCCCCNS(=O)(=O)c1cccc2c(Cl)cccc12	10	116	140*	-5	1	112	2	98
CN1CCN(CCCN2c3ccccc3Sc3ccc(S(=O)(=O)N(C)C)cc32)CC1	x	x	x	-8	13	x	x	x
NC(=O)Cn1ccc(O)c(Cc2ccc(Cl)cc2Cl)c1=O	8	104	105	2	2	x	x	x
COc1ccccc1N1CCN(C2CCCN(C(=O)CCC(=O)N(C)C)C2)CC1 (stereo not drawn)	6	101	100	3	16	x	x	x
COCCCN1C(=O)C(CC(=O)NCCN2CCOCC2)CC(C(=O)N(C(C)C)C(C)C)=C1C (stereo not drawn)	x	x	x	4	-2	x	x	x
CCc1ccc(NC(=O)CSc2nnc(CNC(=O)c3c(F)cccc3Cl)o2)cc1	-24	3.0*[inhibitor]	3.0*[inhibitor]	7	5	104	3	101
COc1ccc(CCN2C(=O)C(Oc3ccccc3C)C2c2ccc3c(c2)OCO3)cc1 (stereo not drawn)	1	156*	109	5	1	93	-10	98
CCOC(=O)/C(C#N)=C/c1cc2ccccc2nc1N1CCCCC1	-5	98	80	-53	7	x	x	x
CC1=CC(C)C(C(=O)O)C(C(=O)N2CCN(C)CC2)C1 (stereo not drawn)	0	111	105	-4	4	x	x	x
CCCN1CCC(=NNC(=O)CSc2cc(C)c(Br)cc2C)CC1	1	136*	111	0	-2	115	7	104
CCNC(=O)CSc1nnc(-c2ccccc2Br)n1-c1cccc(C(F)(F)F)c1	1	128*	109	12	-7	100	0	99
Cc1ccc(S(=O)(=O)NCc2ccc(C(=O)NCCCN3CCC(Cc4ccccc4)CC3)cc2)cc1	40	106	161*	1	13	173	29	105
NS(=O)(=O)c1ccc(N=Nc2c(O)c(C(=O)O)cc3ccccc23)cc1	-39	65*[inhibitor]	69	4	30	96	-4	98
COc1ccc(NC(=S)N2c3ccccc3CC2C)cc1OC (stereo not drawn)	-5	74*[inhibitor]	85	14	-8	100	-1	102
CCN(C(=O)COC(=O)C1CCC(C(C)(C)C)CC1)c1c(N)n(Cc2ccccc2)c(=O)[nH]c1=O (stereo not drawn)	x	x	x	2	-3	x	x	x
COc1ccc(CCNC(=O)C(=O)NCC2CCCN2S(=O)(=O)c2ccccc2)cc1OC (stereo not drawn)	x	x	x	5	2	x	x	x
Cc1ccsc1C(=O)Nc1ccc2c(c1)OCCO2	0	138*	106	-10	11	106	3	105
NC1=NC2(CCCCC2)N=C(Nc2ccc(Br)cc2)N1	36	107	141*	8	-2	120	6	101
Cc1ccc(CN2CCN(CC(=O)NCCCN3CCN(c4ccc(F)cc4)CC3)C2=O)cc1	24*	104	136	-16	0	133	7	103
O=C(CSc1ncn[nH]1)c1cc2ccccc2o1	+	173*	+	14	2	90	-7	100
Cc1ccnc2nc(C(=O)OC(C)C(=O)NCc3ccccc3)nn12 (stereo not drawn)	x	x	x	5	9	x	x	x
O=C(CN1C(=O)C(=O)N(C2CCCC2)C1=O)Nc1ccc([N+](=O)[O-])cc1	x	x	x	-11	19	x	x	x
N/C(Cc1ccc([N+](=O)[O-])cc1)=N\OC(=O)Cc1ccc(Cl)cc1	1	71*[inhibitor]	101	-9	12	104	1	98
SMILES	MEKK2mut PB1 HTS	MEKK3 PB1 HTS	MEKK2wt PB1 HTS	NRP1-CendR mod	SKN-1 inh	MEKK2wt confirm	MEKK2mut-MEK5	MEKK3-MEK5 inh
CN1CCCN(C(=O)CSc2ccccc2)CC1	5	103	107	-2	-20	x	x	x
Cc1nn2c(NCc3ccccn3)c3c(nc2c1-c1ccccc1)CCC3	1	89	92	9	33	x	x	x
CCN(CC)CCN(C(=O)c1ccc(S(=O)(=O)N2CCCCC2)cc1)c1nc2cc3c(cc2s1)OCO3	2	132*	127	3	9	132	31	110
COc1ccc(C(=O)N2CCC(c3ccccc3)CC2)c(OC)c1OC	2	134*	123	4	10	109	0	102
CC(C)OC(=O)c1ccc2ccc(-c3ccccc3)nc2c1	x	x	x	1	49	x	x	x
Cc1c(CN(C)C)c2c(n1Cc1ccccc1)C(=O)c1ccc(Br)cc1-2	17	89	139*	7	22	133	21	108
O=C(O)C1C2OC3C(OC(=O)C31)C2Br (stereo not drawn)	x	x	x	22	16	x	x	x
CN(c1ccccc1)S(=O)(=O)c1cccc(NC(=O)c2ccncc2)c1	0	100	103	-2	0	x	x	x
Cn1cc(S(=O)(=O)N2CCN(c3ccccc3)CC2)c(=O)n(C)c1=O	15	116	112	4	3	x	x	x
Cc1coc2c1C(=O)C(=O)c1c-2ccc2c1CCCC2(C)C	0	96	99	17	-1	x	x	x
Cc1cc(NCCCN2CCOCC2)n2ncc(-c3ccc(Cl)cc3)c2n1	23	109	147*	9	16	133	19	112
CCCCn1c(-c2cccs2)nc2oc3ccccc3c(=O)c2c1=O	19	129*	115	20*	1	98	-3	98
